Calls of active or inactive are those of the source. The calls were made as follows: active = hit-call score of the fitted dose curve at least 0.9, where 1 is the maximum; inactive = score below 0.9.

This is an account of results in PubChem BioAssay (EPA / NIEHS).

What all share (details): mRNA level, 48 h; actives raise or lower the signal
Read-out in one assay: CYP2C8 (gene 1558)
Kind of assay: LTEA_HepaRG_CYP2C8: Life Technologies and Expression Analysis (LTEA) Assay for CYP2C8 using HepaRG (AID 2283483). Put shortly:
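HepaRG (human liver line), 48 h chemical exposure, 8-pt half-log series from 100 uM, 0.5% DMSO vehicle. Readout: CYP2C8 transcript by qRT-PCR, housekeeping-normalized. Bidirectional fit vs DMSO baseline.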

Read-out in a further assay: CYP2E1 (gene 1571)
Kind of assay: LTEA_HepaRG_CYP2E1: Life Technologies and Expression Analysis (LTEA) Assay for CYP2E1 using HepaRG (AID 2283485). In short, it runs like this:
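Readout is qRT-PCR of CYP2E1 mRNA, normalized to three housekeeping genes and fitted bidirectionally against 0.5% DMSO. HepaRG cells were dosed 48 h at eight concentrations, highest 100 uM with half-log dilutions.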

Read-out in the next assay: CYP4A11 (gene 1579)
The experiment in a line: LTEA_HepaRG_CYP4A11: Life Technologies and Expression Analysis (LTEA) Assay for CYP4A11 using HepaRG (AID 2283486). Put shortly:
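HepaRG, 48 h chem exposure, 8 conc (100 uM top, half-log), 0.5% DMSO vehicle; qRT-PCR readout, housekeeping-gene normalized; bidirectional curve fit vs DMSO baseline.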

Read-out in assay [1]: Cytochrome P450 3A4 (Homo sapiens) (UniProt P08684)
The experiment in a line: LTEA_HepaRG_CYP3A4: Life Technologies and Expression Analysis (LTEA) Assay for CYP3A4 using HepaRG (AID 2283487). In short, it runs like this:
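Differentiated HepaRG cells, plated 48 h, then dosed 48 h in serum-free induction medium with 0.5% DMSO, 8 half-log concentrations up to 100 uM, duplicate. CYP3A4 mRNA by qRT-PCR, normalized to ACTB/GAPDH/POLR2A; bidirectional fit versus DMSO.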

Read-out in assay [2]: DNA damage-inducible transcript 3 (DDIT3), DDIT3 (gene 1649)
Kind of assay: LTEA_HepaRG_DDIT3: Life Technologies and Expression Analysis (LTEA) Assay for DNA damage-inducible transcript 3 (DDIT3) using HepaRG (AID 2283488). Put shortly:
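Cells are human HepaRG liver cells treated for 48 h with eight half-log concentrations up to 100 uM in 0.5% DMSO. Transcript levels come from qRT-PCR normalized to three housekeeping genes, with activity fitted in both directions relative to vehicle.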

Read-out in assay [3]: Pro-epidermal growth factor (Homo sapiens) (UniProt P01133)
The experiment in a line: LTEA_HepaRG_EGF: Life Technologies and Expression Analysis (LTEA) Assay for Epidermal growth factor (EGF) using HepaRG (AID 2283489). In short, it runs like this:
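HepaRG, 48 h dosing, 100 uM top, half-log x8, 0.5% DMSO. Readout: TaqMan qRT-PCR (Fluidigm array), housekeeping-normalized. Gain or loss of signal fit vs DMSO.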

Read-out in assay [4]: Early growth response protein 1 (EGR1) transcription factor, EGR1 (gene 1958)
The experiment in a line: LTEA_HepaRG_EGR1: Life Technologies and Expression Analysis (LTEA) Assay for Early growth response protein 1 (EGR1) transcription factor using HepaRG (AID 2283490). In short, it runs like this:
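HepaRG, 48 h exposure, 8-pt half-log series from 100 uM, 0.5% DMSO vehicle; EGR1 transcript by TaqMan qRT-PCR (Fluidigm array), housekeeping-normalized; bidirectional fit relative to DMSO baseline.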

Read-out in assay [5]: Cytochrome P450 3A7 (Homo sapiens) (UniProt P24462)
Kind of assay: LTEA_HepaRG_CYP3A7: Life Technologies and Expression Analysis (LTEA) Assay for CYP3A7 using HepaRG (AID 2283492). Put shortly:
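Human HepaRG liver cells, 48 h post-plating, switched to serum-free induction medium and exposed in duplicate for 48 h. Dosing: 100 uM top, half-log dilutions, 8 points, 0.5% DMSO vehicle. Read-out: CYP3A7 mRNA, gain or loss fitted against DMSO baseline.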

Read-out in another assay: CYP3A5 (gene 1577)
Kind of assay: LTEA_HepaRG_CYP3A5: Life Technologies and Expression Analysis (LTEA) Assay for CYP3A5 using HepaRG (AID 2283493). In short, it runs like this: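 Human HepaRG hepatic cells receive 48 h chemical treatment at eight concentrations (half-log steps from 100 uM) in 0.5% DMSO. Expression of CYP3A5 is quantified by Fluidigm qRT-PCR and normalized to three reference genes.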

Read-out in assay [6]: Fatty Acid-Binding Protein 1 (FABP1), FABP1 (gene 2168)
The experiment in a line: LTEA_HepaRG_FABP1: Life Technologies and Expression Analysis (LTEA) Assay for Fatty Acid-Binding Protein 1 (FABP1) using HepaRG (AID 2283494). In short, it runs like this:
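qRT-PCR readout of FABP1 transcript (normalized to three housekeeping genes) after 48 h chemical exposure of HepaRG cells; eight concentrations, half-log steps, max 100 uM, 0.5% DMSO vehicle; gain or loss fitted relative to DMSO baseline.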

Read-out in assay [7]: Cytochrome P450 4A22 (Homo sapiens) (UniProt Q5TCH4)
The experiment in a line: LTEA_HepaRG_CYP4A22: Life Technologies and Expression Analysis (LTEA) Assay for Cytochrome P450 4A22 (CYP4A22) using HepaRG (AID 2283495). Put shortly:
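Readout is CYP4A22 transcript induction or loss, quantified by qRT-PCR and normalized to ACTB, GAPDH and POLR2A. Human HepaRG cells receive test chemicals for 48 h at eight half-log concentrations from 100 uM in 0.5% DMSO.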

Read-out in assay [8]: Cytochrome P450 7A1 (Homo sapiens) (UniProt P22680)
Kind of assay: LTEA_HepaRG_CYP7A1: Life Technologies and Expression Analysis (LTEA) Assay for Cytochrome P450 7A1 (CYP7A1) using HepaRG (AID 2283496). Put shortly:
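HepaRG, 48 h exposure, 8-pt half-log series from 100 uM, 0.5% DMSO vehicle, duplicates. Readout: TaqMan qRT-PCR mRNA vs three housekeeping genes; bidirectional curve fit against DMSO baseline.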

Read-out in assay [9]: Glutathione S-Transferase (GSTA2), GSTA2 (gene 2939)
Kind of assay: LTEA_HepaRG_GSTA2: Life Technologies and Expression Analysis (LTEA) Assay for Glutathione S-Transferase (GSTA2) using HepaRG (AID 2283497). In short, it runs like this:
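qRT-PCR readout of GSTA2 transcript, normalized to three housekeeping genes, fitted bidirectionally against 0.5% DMSO baseline. Differentiated HepaRG cells received compound for 48 h at 8 concentrations (top 100 uM, half-log steps).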

Read-out in assay [10]: Glutamate-cysteine ligase catalytic (GCLC), GCLC (gene 2729)
The experiment in a line: LTEA_HepaRG_GCLC: Life Technologies and Expression Analysis (LTEA) Assay for Glutamate-cysteine ligase catalytic (GCLC) using HepaRG (AID 2283498). In short, it runs like this: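 HepaRG, 48 h exposure, 8-pt half-log series from 100 uM, 0.5% DMSO vehicle; TaqMan qRT-PCR for GCLC mRNA, housekeeping-normalized; bidirectional curve fit vs DMSO baseline.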

Read-out in assay [11]: growth arrest and DNA damage 45 (GADD45G), GADD45G (gene 10912)
Kind of assay: LTEA_HepaRG_GADD45G: Life Technologies and Expression Analysis (LTEA) Assay for growth arrest and DNA damage 45 (GADD45G) using HepaRG (AID 2283499). Put shortly:
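Gain or loss of GADD45G mRNA, quantified by TaqMan qRT-PCR against three housekeeping genes, is fitted in both directions relative to 0.5% DMSO. Human HepaRG cultures receive test chemical for 48 h at up to 100 uM.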

Read-out in assay [12]: Glutamate-cysteine ligase regulatory (GCLM), GCLM (gene 2730)
Kind of assay: LTEA_HepaRG_GCLM: Life Technologies and Expression Analysis (LTEA) Assay for Glutamate-cysteine ligase regulatory (GCLM) using HepaRG (AID 2283500). Put shortly: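 Endpoint is GCLM transcript level by qRT-PCR, normalized to three housekeeping genes, after 48 h chemical exposure of human HepaRG cells (0.5% DMSO vehicle, top 100 uM, half-log dilutions). Fitting was bidirectional relative to DMSO.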

Read-out in assay [13]: Glutathione S-transferase M3 (GSTM3), GSTM3 (gene 2947)
Kind of assay: LTEA_HepaRG_GSTM3: Life Technologies and Expression Analysis (LTEA) Assay for Glutathione S-transferase M3 (GSTM3) using HepaRG (AID 2283501). Put shortly:
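HepaRG, plated 48 h, then serum-free induction medium; test chemical 48 h, duplicate; 100 uM top, half-log x8, 0.5% DMSO. Read-out: GSTM3 mRNA (TaqMan qRT-PCR, Fluidigm array). Bidirectional fit vs DMSO.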

Read-out in a further assay: CYP2C9 (gene 1559)
The experiment in a line: LTEA_HepaRG_CYP2C9: Life Technologies and Expression Analysis (LTEA) Assay for CYP2C9 using HepaRG (AID 2283484). Put shortly:
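HepaRG, 48 h dosing, 8-pt half-log series, top 100 uM, 0.5% DMSO vehicle. Read-out: CYP2C9 transcript by TaqMan qRT-PCR, housekeeping-normalized (ACTB/GAPDH/POLR2A). Gain or loss fitted vs DMSO baseline.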

Read-out in assay [14]: Ezrin (EZR), EZR (gene 7430)
Kind of assay: LTEA_HepaRG_EZR: Life Technologies and Expression Analysis (LTEA) Assay for Ezrin (EZR) using HepaRG (AID 2283491). Put shortly: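 EZR transcript levels came from Fluidigm qRT-PCR and were normalized to three housekeeping genes after 48 h chemical exposure of HepaRG cells. Dosing used an 8-point half-log series with a 100 uM top concentration in 0.5% DMSO, tested in duplicate; both directions were fitted versus vehicle.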

Chain of Cytochrome P450 3A4 (Homo sapiens) (P08684 whole entry, looked up): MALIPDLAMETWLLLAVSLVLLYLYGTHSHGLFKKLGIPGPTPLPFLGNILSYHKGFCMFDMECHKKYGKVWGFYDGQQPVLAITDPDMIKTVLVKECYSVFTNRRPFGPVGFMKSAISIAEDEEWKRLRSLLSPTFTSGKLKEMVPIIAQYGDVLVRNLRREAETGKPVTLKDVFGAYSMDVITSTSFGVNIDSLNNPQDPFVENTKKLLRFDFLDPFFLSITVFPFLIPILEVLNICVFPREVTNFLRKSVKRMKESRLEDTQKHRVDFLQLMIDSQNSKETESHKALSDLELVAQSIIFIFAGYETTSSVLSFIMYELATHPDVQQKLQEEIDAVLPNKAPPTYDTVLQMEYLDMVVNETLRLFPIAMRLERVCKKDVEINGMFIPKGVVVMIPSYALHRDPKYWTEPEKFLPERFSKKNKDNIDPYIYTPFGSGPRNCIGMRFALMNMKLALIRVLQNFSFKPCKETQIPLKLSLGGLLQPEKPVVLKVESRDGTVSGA
Chain of Cytochrome P450 3A7 (Homo sapiens) (P24462 whole entry, looked up): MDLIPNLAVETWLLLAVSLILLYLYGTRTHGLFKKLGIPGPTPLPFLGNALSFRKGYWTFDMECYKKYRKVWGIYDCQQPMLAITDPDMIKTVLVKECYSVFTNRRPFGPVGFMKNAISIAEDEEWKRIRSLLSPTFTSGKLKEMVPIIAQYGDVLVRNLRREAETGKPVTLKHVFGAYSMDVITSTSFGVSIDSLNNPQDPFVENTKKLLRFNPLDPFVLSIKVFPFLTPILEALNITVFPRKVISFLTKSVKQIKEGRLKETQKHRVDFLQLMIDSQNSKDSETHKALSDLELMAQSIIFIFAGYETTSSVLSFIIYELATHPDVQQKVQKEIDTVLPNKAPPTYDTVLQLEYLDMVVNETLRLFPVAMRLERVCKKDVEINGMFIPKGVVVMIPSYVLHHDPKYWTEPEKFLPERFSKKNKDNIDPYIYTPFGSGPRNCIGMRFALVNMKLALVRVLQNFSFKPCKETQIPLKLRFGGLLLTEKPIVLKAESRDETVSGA

In the case of `COP(=O)(OC)SCn1c(=O)oc2cc(Cl)cnc21`, the call (in the assay with CYP2C8 (gene 1558); with CYP2E1 (gene 1571); in [2]; in assay [3]; in assay [4]; in [6]) was inactive. Also, the result in assay [8], in assay [10], in [11], in assay [12] and in [13] was inactive. Besides, the AC50 was 36.2 µM (active) with CYP4A11 (gene 1579); 37.3 µM (active) in assay [1]; 50 µM (active) in assay [5]; 37.8 µM (active) with CYP3A5 (gene 1577); 46.7 µM (active) in assay [7]; 65 µM (active) in [9].

In the case of `COc1ccc(C(=CC(=O)N2CCOCC2)c2ccc(Cl)cc2)cc1OC`, the AC50 with CYP2C8 (gene 1558) is 10.4 µM (active); in the assay with CYP2E1 (gene 1571), 15.3 µM (active); in the assay with CYP4A11 (gene 1579), 59 µM (active); in assay [1], 9.63 µM (active); in [7], 50 µM (active). Also, the molecule was called inactive (with CYP2C9 (gene 1559); in [2]; in assay [3]; in [4]; in assay [5]; in the assay with CYP3A5 (gene 1577)). For the same molecule, the molecule was called inactive in assay [6], in assay [8], in [10], in assay [11], in assay [12] and in [13].

For `C=C(C)[C@H]1Cc2c(ccc3c2O[C@@H]2COc4cc(OC)c(OC)cc4[C@@H]2C3=O)O1`, the AC50 in the assay with CYP2C8 (gene 1558) is 1.36 µM (active); in the assay with CYP2E1 (gene 1571), 0.591 µM (active); with CYP4A11 (gene 1579) it was 0.838 µM (active); in assay [2], 1.27 µM (active); in assay [3] it was 50 µM (active); in assay [4], 15.7 µM (active). Further, the AC50 in assay [14] is 1 µM (active); in the assay with CYP3A5 (gene 1577), 11.5 µM (active); in assay [6] it was 1.25 µM (active); in assay [7], 0.834 µM (active); in [8], 3.69 µM (active); in [9], 3 µM (active). Besides, the AC50 is 1.18 µM (active) in assay [11], 2.57 µM (active) in [12] and 23.9 µM (active) in assay [13]. In addition, the outcome in assay [10] was inactive.

In the case of `C#CC(C)(C)NC(=O)c1cc(Cl)cc(Cl)c1`, the result (in the assay with CYP2C8 (gene 1558); in the assay with CYP4A11 (gene 1579); in [2]; in assay [3]; in [4]; in assay [14]) was inactive. Moreover, the call (with CYP3A5 (gene 1577); in assay [6]; in assay [8]; in [10]; in [11]; in assay [12]) was inactive. In addition, in assay [13], the result was inactive. Further, the AC50 in the assay with CYP2E1 (gene 1571) is 26.1 µM (active); in assay [1] it was 5.13 µM (active); in assay [5], 4.98 µM (active); in assay [7] it was 40.9 µM (active).
